Article PMC4336329 (PLoS ONE, 2015)
The whole screen tested about 310,000 compounds, of which about 14,000 (4.5%) showed an effect of 50% or more. Effects have a minus sign here. This is one part of a sample in which strong results are shown more often than they occur.
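Note: peak tail current of the secondary pulse compared with the same well before compound.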

These compounds were tested against human ether-à-go-go-related gene (hERG) potassium channel (human, UniProt Q12809) (assay: primary screen, population patch clamp on CHO cells stably expressing hERG; higher = less effect of the substance).
Chain of human ether-à-go-go-related gene (hERG) potassium channel (Q12809 whole entry, looked up): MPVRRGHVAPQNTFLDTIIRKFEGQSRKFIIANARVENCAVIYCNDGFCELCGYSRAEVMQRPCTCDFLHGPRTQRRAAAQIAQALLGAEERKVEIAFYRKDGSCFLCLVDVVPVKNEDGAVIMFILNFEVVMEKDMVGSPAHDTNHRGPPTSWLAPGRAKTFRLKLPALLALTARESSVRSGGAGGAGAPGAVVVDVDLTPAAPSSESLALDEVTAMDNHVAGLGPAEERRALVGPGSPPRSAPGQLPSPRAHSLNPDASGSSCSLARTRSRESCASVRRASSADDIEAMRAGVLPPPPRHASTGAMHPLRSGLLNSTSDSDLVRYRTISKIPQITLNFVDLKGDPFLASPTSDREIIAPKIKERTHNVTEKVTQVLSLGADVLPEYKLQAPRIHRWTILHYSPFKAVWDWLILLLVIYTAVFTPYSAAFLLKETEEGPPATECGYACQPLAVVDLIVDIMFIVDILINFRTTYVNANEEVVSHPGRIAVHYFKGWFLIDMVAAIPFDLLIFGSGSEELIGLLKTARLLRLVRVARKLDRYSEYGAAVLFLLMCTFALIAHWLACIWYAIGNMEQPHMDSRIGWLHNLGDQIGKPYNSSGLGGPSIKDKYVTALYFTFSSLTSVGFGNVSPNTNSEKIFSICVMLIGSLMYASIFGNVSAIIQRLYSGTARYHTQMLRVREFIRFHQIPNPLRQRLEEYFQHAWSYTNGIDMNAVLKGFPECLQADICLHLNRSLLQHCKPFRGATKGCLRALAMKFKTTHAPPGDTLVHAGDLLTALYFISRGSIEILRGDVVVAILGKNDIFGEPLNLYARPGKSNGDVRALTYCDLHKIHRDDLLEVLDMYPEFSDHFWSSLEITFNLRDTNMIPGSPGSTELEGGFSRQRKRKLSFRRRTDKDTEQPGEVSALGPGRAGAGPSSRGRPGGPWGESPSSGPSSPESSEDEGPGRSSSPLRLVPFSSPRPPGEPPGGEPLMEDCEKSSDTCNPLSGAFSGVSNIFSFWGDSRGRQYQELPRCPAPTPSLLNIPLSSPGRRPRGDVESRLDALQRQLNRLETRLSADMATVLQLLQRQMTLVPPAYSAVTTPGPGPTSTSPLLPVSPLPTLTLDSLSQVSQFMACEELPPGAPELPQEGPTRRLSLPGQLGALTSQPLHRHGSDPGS
With `COc1ccc(NC(=O)CSc2nc3ccccc3c(=O)n2CCCN2CCCCC2)c(OC)c1` the “hERG current change (%, negative = inhibition) at 10uM” value was -65.7%.
With `Cn1nc(C(F)(F)F)c(-c2ccc(Br)cc2)c1NC(=O)c1cccnc1` the “hERG current change (%, negative = inhibition) at 10uM” value was 0.61%.
In the case of `COC(=O)c1cccc(C(=O)N2CCC(CO)(Cc3ccccc3Cl)CC2)c1`, the “hERG current change (%, negative = inhibition) at 10uM” value is reported as -23.1%.
In the case of `COc1ccc(C(=O)COC(=O)CNC(=O)C2CCCCC2)c(OC)c1`, the “hERG current change (%, negative = inhibition) at 10uM” value is reported as -11%.
In the case of `COc1ccc(CN(CCN(C)C)Cc2ccccc2)c(OC)c1.O=C(O)C(=O)O`, the “hERG current change (%, negative = inhibition) at 10uM” value is reported as -46.1%.
In the case of `CCCCN1C(=O)C(=O)N(CC(=O)N2CCc3ccccc32)C1=O`, the “hERG current change (%, negative = inhibition) at 10uM” value is reported as 5.05%.
`CCN(CC)CCCn1c(=S)[nH]c2cc(Cl)ccc2c1=O` was tested, and the “hERG current change (%, negative = inhibition) at 10uM” value was -68.7%.
For `Cc1ccc(N2CCN(C(=O)c3cccc([N+](=O)[O-])c3)CC2)cc1Cl`, the “hERG current change (%, negative = inhibition) at 10uM” value was -19.1%.
`COc1cc2ccccc2cc1C(=O)Nc1nnc(-c2ccncc2)o1` was tested, and the “hERG current change (%, negative = inhibition) at 10uM” value was -52.3%.
In the case of `OC1CN=C2CCCc3c2n(c2ccc(Cl)cc32)C1` (stereo not drawn), the “hERG current change (%, negative = inhibition) at 10uM” value is reported as -72.3%.
With `Cc1cccc(CCNC(=O)COc2cc(=O)n(C)c3ccccc23)c1` the “hERG current change (%, negative = inhibition) at 10uM” value was -17.6%.
`Cc1nc2cc(NC(=O)Nc3cccc4ccccc34)ccc2n1C` was tested, and the “hERG current change (%, negative = inhibition) at 10uM” value was 2.53%.
For `CC(C)C(NC(=O)CCNC(=O)c1ccccc1Cl)c1nc2ccccc2[nH]1` (stereo not drawn), the “hERG current change (%, negative = inhibition) at 10uM” value was -9.36%.
With `C/C(=N/NC(=O)c1ccn(C)n1)c1ccncc1` the “hERG current change (%, negative = inhibition) at 10uM” value was 13.2%.
For `COCCn1c(-c2ccccc2F)n[nH]c1=S`, the “hERG current change (%, negative = inhibition) at 10uM” value was 21.5%.
With `N#Cc1ccc(C(=O)NC2CCCc3ccccc32)cc1` (stereo not drawn) the “hERG current change (%, negative = inhibition) at 10uM” value was -52.8%.
In the case of `Cn1c(Cn2c(=O)sc3ccccc32)nnc1SCc1ccc(F)cc1`, the “hERG current change (%, negative = inhibition) at 10uM” value is reported as -21.6%.
In the case of `C/C(CC(=O)Nc1ccc(N(C)C)cc1)=N\NC(=O)c1ccccn1`, the “hERG current change (%, negative = inhibition) at 10uM” value is reported as 7.77%.
With `Cc1cc(C(F)F)n2ncc(C(=O)NCCc3ccccc3Cl)c2n1` the “hERG current change (%, negative = inhibition) at 10uM” value was -56.7%.
In the case of `O=C(NCc1ccc(F)cc1)C1CCN(c2cnccn2)CC1`, the “hERG current change (%, negative = inhibition) at 10uM” value is reported as -64.9%.
`O=P(O)(CCc1ccccn1)CN1CCOCC1` was tested, and the “hERG current change (%, negative = inhibition) at 10uM” value was 6.28%.
For `COc1ccc(Nc2ccc(C(N)=O)cc2[N+](=O)[O-])cc1`, the “hERG current change (%, negative = inhibition) at 10uM” value was 7.18%.
In the case of `Cc1ccc(C(=O)NC2CCSC2=O)cc1` (stereo not drawn), the “hERG current change (%, negative = inhibition) at 10uM” value is reported as 7.89%.
With `Cc1cc(NC(=O)CCN2CCN(Cc3ccccc3)CC2)ccc1Br.Cl` the “hERG current change (%, negative = inhibition) at 10uM” value was -28%.
